Results as given in PubChem BioAssay AID1985 (Southern Research Specialized Biocontainment Screening …, 2009).
Screen size: about 2,300 compounds; about 1,000 (43%) were called active. How the calls were made is not given here. So high a share suggests a set chosen from earlier hits. This is one part of the list. Results with a measured potency or affinity are listed apart.

Assay: modified counter assay using GFP fluorescence, PhoP regulon inhibitor project, dose response (AID 1985)
Conditions: S. Typhi, 4 h; series mostly up to 150 µM; inhibition: at the top concentration

Row | SMILES | inhibition
1 | Cc1ccc(S(=O)(=O)NC(C)(C)CSc2nnc(N)s2)cc1 | -30.3% (inactive)
2 | CCc1ccccc1NC(=S)N(Cc1cccc(C)c1)c1cccnc1 | -7.68% (inactive)
3 | CN1CCN(C(=O)c2cc(-c3cccc(Cl)c3)on2)CC1 | 5.44% (inactive)
4 | CC1(C)CC(N2CCN(C(c3ccccc3)c3ccccc3)CC2)=CC(=[N+]2CCCCC2)C1 | 17.4% (inactive)
5 | CCn1c(-c2cccc(Br)c2)n[nH]c1=S | 11.6% (inactive)
6 | CC(=O)c1sc2nc(=O)c(C)nn2c1C | -12.1% (inactive)
7 | Cc1ccc(C(=O)N2C(=S)C(c3ccc(F)cc3)=NC23CCN(C)CC3)cc1 | 10.3% (inactive)
8 | COc1ccc(N=Cc2c(O)n(CC3CCCO3)c(=O)[nH]c2=O)cc1 (stereo unspecified) | -0.83% (inactive)
9 | CC(=O)c1c(C)nc(-c2cccc([N+](=O)[O-])c2)n1O | -7.51% (inactive)
10 | COc1cc(C)nc(N2CCCC(C(=O)NCC(C)C)C2)n1 (stereo unspecified) | 6.1% (inactive)
11 | O=C(C[n+]1cc(-c2ccc(Cl)cc2)n2c1CCC2)N1c2ccccc2Sc2ccccc21 | 33.5% (inactive)
12 | CCOC(=O)C1CCCN(C/C(O)=C(\C#N)c2nc(-c3ccccc3)cs2)C1 (stereo unspecified) | -20.3% (inactive)
13 | O=C(O)c1csc(-c2ccc(Cl)cc2)n1 | 36.8% (inactive)
14 | Cc1ccc(-c2csc(NC(=O)C[n+]3cc(-c4ccccc4)n4c3CCC4)n2)cc1 | -33.3% (inactive)
15 | CC(=O)N(CCC1(c2ccc(C)cc2)CCOC(C(C)C)C1)Cc1ccco1 (stereo unspecified) | 18.1% (inactive)
16 | Cc1cccc(/C(N)=N/OC(=O)N2CCOCC2)c1 | 25.3% (inactive)
17 | CCOC(=O)C1CCN(Cc2nc(-c3ccc(OC)c(OC)c3)no2)CC1 | -15.2% (inactive)
18 | CC(=O)c1ccc(NC(=O)CN2CCCCCC2)cc1 | 15.7% (inactive)
19 | O=C(Cn1[nH]c(=O)c2ccccc2c1=O)Nc1ccc(-c2nnc3n2CCCCC3)cc1 | 10.1% (inactive)
20 | COC(=O)c1ccc(CSc2ccc3nnc(-c4ccc(OC)c(OC)c4)n3n2)o1 | -11.5% (inactive)
21 | COc1ccc(S(=O)(=O)NCCSCc2ccco2)cc1Cl | 12.5% (inactive)
22 | Clc1ccc(CONc2ncnc3nonc23)c(Cl)c1 | 12.7% (inactive)
23 | CCN1CCCC1Cn1cnc2c([nH]c3ccc(Cl)cc32)c1=O (stereo unspecified) | 26.1% (inactive)

Row | SMILES | inhibition
24 | CCCCCCCCn1ccc(=N)cc1 | 15.6% (inactive)
25 | O=c1c2ccccc2nc(-c2ccoc2)n1CCc1ccccc1 | 18.5% (inactive)
26 | O=C(On1c(-c2ccccc2)nc2ccccc2c1=O)c1ccco1 | 25.2% (inactive)
27 | CCC(O)CNc1nc(SC)nc2sc3c(c12)CCN(C)C3 (stereo unspecified) | 6.31% (inactive)
28 | CN1C(=O)C2(Nc3ccccc3-c3nc4ccccc4n32)c2ccccc21 (stereo unspecified) | 3.48% (inactive)
29 | O=C(N/N=C\c1cccc([N+](=O)[O-])c1O)C1COc2ccccc2O1 (stereo unspecified) | -26.6% (inactive)
30 | CCCCCN1C(=O)/C(=C/c2c(N3CCc4ccccc4C3)nc3ccccn3c2=O)SC1=S | -12.8% (inactive)
31 | Clc1ccc(N/N=C/c2cccs2)nn1 | 7.58% (inactive)
32 | Cn1cc(C(=O)N/N=C/C(Br)=C/c2ccccc2)ccc1=O | 4.35% (inactive)
33 | C/C(=N\NC(=O)c1c(Br)c(C)nn1C)c1ccc(NC(=O)c2ccoc2C)cc1 | 5.71% (inactive)
34 | CCN(CC)Cc1c(C(=O)N/N=C/c2cccs2)nnn1-c1nonc1N | 28.9% (inactive)
35 | COc1cccc2cc(C(=O)Nc3ccccc3C)/c(=N/O)oc12 | -16.5% (inactive)
36 | Cc1ccnc(NC(=O)CCC(=O)N(CC(=O)NC2CCCCC2)C2CCCC2)c1 | -5.33% (inactive)
37 | COC(=O)C1C(=O)C2=C(CC1C)Nc1ccccc1NC2c1ccc(C)s1 (stereo unspecified) | -5.97% (inactive)
38 | CC(C(=O)NC1CCCCC1)N1CCN(C)CC1 (stereo unspecified) | -31.5% (inactive)
39 | CN(C)c1nnnn1-c1ccc(Oc2ccccc2)cc1 | 24.8% (inactive)
40 | COC(=O)c1sccc1NC(=S)NCc1ccc(Cl)cc1 | -3.82% (inactive)
41 | Cn1nnnc1SCC(=O)Nc1ccccc1-c1ccccc1 | 9.74% (inactive)
42 | CC1CCN(C(=O)CSc2nnc(Cc3cc(=O)[nH]c(=O)[nH]3)n2-c2ccc(Cl)cc2)CC1 | 17.4% (inactive)
43 | CCOc1cc(S(=O)(=O)N2CCN(CC)CC2)ccc1Cl | -5.49% (inactive)
44 | Cc1cc(C)n2nc(SCn3nnc4ccccc4c3=O)nc2n1 | 11.8% (inactive)
45 | Cc1ccc2cc(CN(Cc3ccc(F)cc3)Cc3nnnn3C3CCCC3)c(=O)[nH]c2c1 | -28% (inactive)
46 | CCCCCCNC1=NCCS1 | 31.9% (inactive)

Row | SMILES | inhibition
47 | CN(C)CCSc1nnc2[nH]c3ccccc3c2n1 | -3.67% (inactive)
48 | COc1ccc(-n2ncc3c(NCc4ccccn4)ncnc32)cc1 | -9.74% (inactive)
49 | CCCCCCCCC1=NCCc2c1[nH]c1ccccc21 | -11% (inactive)
50 | CC1=C([N+](=O)[O-])C(c2cccc(Br)c2)C2=C(N1)c1ccccc1C2=O (stereo unspecified) | 20.7% (inactive)
51 | O=C(O)C1Cc2ccccc2CN1S(=O)(=O)c1ccc2ccccc2c1 (stereo unspecified) | -7.48% (inactive)
52 | CC(=O)c1c(C)[nH]c(C(=O)CSc2nnc(-c3ccc(Cl)cc3)n2CC2CCCO2)c1C (stereo unspecified) | 0.08% (inactive)
53 | O=C(CSc1nc2ncc(Cl)cc2[nH]1)NCC(=O)Nc1ccc(F)c(F)c1F | 4.94% (inactive)
54 | CC1(C)CC(N2CCN(c3ccccc3)CC2)=CC(=[N+]2CCCC2)C1 | 8.5% (inactive)
55 | CCCCCCC(=O)N(O)C1CC(=O)N(Cc2ccccc2)C1=O (stereo unspecified) | 6.46% (inactive)
56 | Cc1ccc(OCC(O)Cn2c(N)nc3c2c(=O)n(C)c(=O)n3C)cc1 (stereo unspecified) | -6.08% (inactive)
57 | C=CCn1c(C)c(C(C)=O)c(N2CCCC2)nc1=S | 15.9% (inactive)
58 | CCOC(=O)C1=C(C(C)=O)C(c2cccnc2)C(C#N)=C(N)O1 (stereo unspecified) | 3.6% (inactive)
59 | COc1ccc(CN2CCSCC2)cc1C | 17.3% (inactive)
60 | Cc1ccc(NC(=O)CN(C)C(=O)Cn2ccsc2=N)cc1 | 9.59% (inactive)
61 | CC(C)NC(=O)c1cc(-c2ccc(Br)cc2)on1 | 2.62% (inactive)
62 | Cc1ccccc1-c1ncc(CN2CCN(C3CCCC3)C(CCO)C2)cn1 (stereo unspecified) | 9.03% (inactive)
63 | Nc1nc2n(n1)C(c1ccco1)CC(c1ccc(Cl)c(Cl)c1)N2 (stereo unspecified) | -11.5% (inactive)
64 | COc1ccc(NS(=O)(=O)c2cccc(NC(=O)c3ccccn3)c2)cc1 | 1.48% (inactive)
65 | CCN(CC)CCNC(=O)c1cccc(NC(=O)C(=O)c2cc(Br)ccc2NC(C)=O)c1 | 15% (inactive)
66 | CC(=O)Nc1cc(-c2ccc(Cl)cc2)[nH]n1 | -11.4% (inactive)
67 | O=C(NC(=C(Cl)Cl)S(=O)(=O)c1ccc(Cl)cc1)c1ccccc1 | -3.98% (inactive)
68 | CCCCCCCCCCCCC/C=C/[C@@H](O)[C@@H](N)CO | 21.2% (inactive)
69 | COc1ccc(OC)c(S(=O)(=O)N2CCC(C(=O)NCCc3ccc(OC)c(OC)c3)CC2)c1 | -3.61% (inactive)

Row | SMILES | inhibition
70 | Cc1nnc(SCc2cnc(-c3ccc(C(C)C)cc3)s2)n1C | 34.8% (inactive)
71 | O=C(C[n+]1cc(-c2ccccc2)n2c1CCC2)c1cccs1 | 18.7% (inactive)
72 | Cc1ccc(-n2c(Cc3noc4ccccc34)n[nH]c2=S)cc1 | 2.98% (inactive)
73 | CCc1nnc(NS(=O)(=O)c2ccc(NC(=S)NC(=O)/C=C/c3ccc([N+](=O)[O-])cc3)cc2)s1 | -7.82% (inactive)
74 | CCN(CC)CCCNC(=O)c1c(O)c2c([nH]c1=O)CCCC2 | 6.8% (inactive)
75 | CCSc1nc(C)cc(C)c1S(=O)(=O)c1ccccc1C | -0.26% (inactive)
76 | O=c1ccn(CCc2c[nH]c3ccccc23)c2c1CCCC2 | -12.7% (inactive)
77 | Nc1cccc2c(=O)c3ccccc3[nH]c12 | 16.4% (inactive)
78 | Cc1[nH]c2ccccc2c1/C=C/c1nc2ccccc2c(=O)[nH]1 | 15.8% (inactive)
79 | Cc1ccc2[nH]c(C(=O)O)c(NC(=O)CN3CCN(c4cccc(C)c4C)CC3)c2c1 | 36.2% (inactive)
80 | CC1CCC[C@H](O)CCCCCc2cc(O)cc(O)c2C(=O)O1 (stereo partly specified) | -28.5% (inactive)
81 | O=C(O)c1ccc(S(=O)(=O)NC2CC2)cc1 | 25% (inactive)
82 | c1cc2c(cc1C1CCCCC1)c1c3n2CCN=C3CCC1 | -16.8% (inactive)
83 | CC1(C)CC(=O)C(C=NCC2CCN(C(=O)Cc3ccccc3)CC2)=C(O)C1 | 6.03% (inactive)
84 | O=C(CSc1ncc(-c2ccc(F)cc2)[nH]1)NCc1ccco1 | -32.3% (inactive)
85 | O=C(CSc1nc2c(c(=O)n1-c1ccc(F)cc1)SCC2)NCc1ccco1 | -0.95% (inactive)
86 | COc1ccccc1Nc1nc(NCc2ccco2)c2ccccc2n1 | 21.9% (inactive)
87 | c1ccc(CN2CCN(c3nc(NCc4ccco4)c4ccccc4n3)CC2)cc1 | 20.6% (inactive)
88 | CC(C)(C)c1nc(SCC(=O)NCc2ccco2)c2ccccc2n1 | -7.41% (inactive)
89 | CC1CCCN(C(=O)Cn2c(=O)oc3cc(S(=O)(=O)N4CCCCC4)ccc32)C1 (stereo unspecified) | -3.65% (inactive)
90 | COc1ccc(CSCCN)cc1Cl | 5.75% (inactive)
91 | CCCOc1ccc(C2=CSC3=NCCN23)cc1Cl | 10.9% (inactive)
92 | c1ccn(-c2ccc(-c3ccn[nH]3)cc2)c1 | 2.06% (inactive)

Row | SMILES | inhibition
93 | O=C(NCc1ccco1)c1ccc2c(c1)N(Cc1ccccc1)CCS2 | -17.1% (inactive)
94 | O=C1N/C(=C/c2ccc(N3CCOCC3)cc2)C(=O)N1Cc1ccc(F)cc1 | -4.52% (inactive)
95 | CCOC(=O)c1c(CSC(=N)N)n(C)c2cc(Br)c(OC(C)=O)cc12 | -19% (inactive)
96 | CCOC(=O)Cc1[nH]nc2c1C(c1ccoc1)C(C#N)=C(N)O2 (stereo unspecified) | 24.6% (inactive)
97 | NC1=NC[C@H](Cc2ccc(O)cc2)N1CCc1cccc2ccccc12 | -33.5% (inactive)
98 | COc1ccc(C(=O)Oc2cc(C(=S)N3CCOCC3)ccc2OC)cc1 | -4.19% (inactive)
99 | COc1cc2c(cc1OC)CN(C(=O)CCCN1C(=O)c3ccccc3C1=O)CC2 | 11% (inactive)
100 | Cc1ccc(C)c(OCC(=O)Nc2cccc(C(=O)O)c2)c1C | 26.7% (inactive)
101 | Cc1cc(C)c[n+](CC(=O)c2ccc(NC(=O)c3ccccc3)cc2)c1 | 15% (inactive)
102 | CC(C)(C)n1nc2c(c1NC(=O)c1ccccc1)CS(=O)(=O)C2 | -6.62% (inactive)
103 | Cc1c(-c2ccccc2)[n+](=O)c2c(n1[O-])CCCC2 | 7.37% (inactive)
104 | Cn1c(CCN2CCN(c3ccccn3)CC2)nc2cc(NC(=O)COc3ccccc3)ccc21 | 16.1% (inactive)
105 | O=c1c2ccccc2nc2n1CCc1c-2[nH]c2ccccc12 | -12.2% (inactive)
106 | COc1cc(/C=C(/C#N)C(=O)Nc2ccccc2)c(Br)cc1OCc1ccc(C(=O)O)cc1 | -2.34% (inactive)
107 | CCC(=O)N1CCc2cc(S(=O)(=O)NCCCN3CCN(Cc4ccccc4)CC3)ccc21 | -4.18% (inactive)
108 | CCNC(=S)Nc1cc(-c2ccc(Cl)cc2)[nH]n1 | -1.85% (inactive)
109 | CCn1nnnc1SCC(=O)c1cc(Cl)ccc1OC | 4.28% (inactive)
110 | CC1CCC(C(C)C)C(OC(=O)C[n+]2cc(-c3ccc(Cl)cc3)n3c2CCC3)C1 (stereo unspecified) | 35.1% (inactive)
111 | CC1CCC(C(C)C)C(OC(=O)Cn2c(-c3ccc(Br)cc3)[n+](C)c3ccccc32)C1 (stereo unspecified) | -18.7% (inactive)
